Laboratory results from PubChem BioAssay AID1085 (Emory University Molecular Libraries Screening Center, 2008).
The whole screen tested about 220,000 compounds, of which about 930 (0.42%) were called active. This excerpt belongs to a sample that is enriched for actives. Values without a mark were called inactive. Cut-off read from the data, not from the text of the source: active = inhibition above about 50%; inactive = the rest.

The compounds below were run against Glycoprotein 42 (Epstein-Barr virus (strain AG876)) (UniProt Q1HVG2) (assay: EBV glycoprotein 42 binding blockers – biochemical, uHTS, fluorescence polarization, primary screen (AID 1085)). Details: Fluorescence polarization binding assay, mP read-out; stronger effect = higher value; tested at 21.74 µM.
Sequence of Glycoprotein 42 (Epstein-Barr virus (strain AG876)) (Q1HVG2 whole entry, looked up): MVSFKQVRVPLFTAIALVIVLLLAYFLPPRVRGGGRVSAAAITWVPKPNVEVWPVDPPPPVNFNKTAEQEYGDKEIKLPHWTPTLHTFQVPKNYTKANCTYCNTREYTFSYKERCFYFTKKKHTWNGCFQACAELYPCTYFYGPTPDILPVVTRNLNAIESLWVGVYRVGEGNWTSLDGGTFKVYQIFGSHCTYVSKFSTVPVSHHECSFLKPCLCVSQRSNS

Row | SMILES | inhibition
1 | CC(C)CNC(=O)COC(=O)c1ccccc1OCC(=O)Nc1ccc(Br)cc1 | -2.14%
2 | N#C/C(=C\c1ccccc1C(F)(F)F)C(=O)Nc1ccccc1F | -19.9%
3 | CC(=O)c1ccc(-c2ccc(Cn3c(C)nc4cc(N)c(C)nc43)cc2)cc1 | 2.98%
4 | Cc1cc(C)n2nc(C(=O)N3CCN(Cc4ccc5c(c4)OCO5)CC3)nc2n1 | -5.29%
5 | CCOc1ccc2nc(N3CCCN(C(=O)Nc4ccccc4C)CC3)c(C#N)cc2c1 | 53.8% (active)
6 | CCNC(=O)CC1C(=O)N(c2ccc(OC)cc2)C(=S)N1CCc1ccncc1 (configuration not stated) | -17.4%
7 | Cc1cc(F)ccc1S(=O)(=O)Nc1ncnc2scc(-c3ccc(F)cc3)c12 | 9.65%
8 | COc1ccc(/C(O)=C2/C(=O)C(=O)N(CC3CCCO3)C2c2ccc(OC)c(OC)c2)cc1 (configuration not stated) | -16.4%
9 | Brc1ccc(-c2csc(N/N=C/c3cccnc3)n2)cc1 | 2.77%
10 | O=C(NCCN1C(=O)S/C(=C\c2cccnc2)C1=O)c1ccc(S(=O)(=O)N2CCCC2)cc1 | -22.6%
11 | COCCn1c(Cc2cccn2C)nnc1SCC(=O)Nc1nccs1 | 0.89%
12 | Nc1[nH]c(=S)nc2nc(-c3ccccc3)c(-c3ccccc3)nc12 | -1.95%
13 | O=C(Nc1ccc2c(c1)OCCO2)c1ccoc1 | -10.9%
14 | COc1ccc(-c2nn(C)c(=O)c3ccccc23)cc1CNC(=O)C1CCCCC1 | -11.8%
15 | C=CCn1c(CSc2nc3ccccc3s2)nnc1SCC(=O)NCc1ccco1 | 50.6% (active)
16 | COc1ccccc1OCC(=O)OCn1c(SC)nnc(C)c1=O | -6.57%
17 | CCCC[C@@H]1CN=C(N)N1CCc1cc(C(F)(F)F)cc(C(F)(F)F)c1 | -11.3%
18 | N#C/C(=C(/O)Cc1cccc2ccccc12)c1nc2ccccc2s1 | 4%
19 | Cc1cc(C(=O)N/N=C/c2ccc(N3CCOCC3)cc2)c(C)o1 | -16.3%
20 | CCc1nnc(NC(=O)Cc2cccs2)s1 | 15.8%
21 | CC1=C(C(=O)OCc2ccccc2)C(c2ccco2)n2ncnc2N1 (configuration not stated) | 4.92%
22 | O=C(COc1ccc(-c2ccccc2)cc1)NN=C1CCCC1 | -13.3%
23 | Brc1ccc(C2=CC(c3ccco3)n3ncnc3N2)cc1 (configuration not stated) | 105% (active)

Row | SMILES | inhibition
24 | Cc1cccc(N=Nc2c(O)[nH]c3ccc(F)cc23)c1 | 51.7% (active)
25 | Cc1ccc(C)c(SCc2nc3sc(C(=O)O)c(C)c3c(=O)[nH]2)c1 | -9.06%
26 | COc1ccc(OCC(=O)NN2Cc3ccccc3C2=N)cc1 | -18.4%
27 | O=C(Nc1ccc([N+](=O)[O-])cc1)C1CC12CCC2 (configuration not stated) | 18.7%
28 | CC(=O)Nc1ccc(NC(=O)c2sc3nc4c(c(-c5ccc(C)cc5)c3c2N)CCC4)cc1 | -13.2%
29 | CCOC(=O)N1CC=C2C(C#N)=C(N)C(C#N)(C#N)[C@H](c3cccs3)[C@H]2C1 | 6.62%
30 | C=CCn1c(SCC(=O)Nc2nc3ccccc3s2)nnc1-c1ccccc1O | -0.36%
31 | O=C(COc1ccc(/C=N/NC(=O)c2ccc(O)cc2)cc1)Nc1ccc([N+](=O)[O-])cc1 | 77.5% (active)
32 | O=c1c2cc3c(=O)n(CC4CCCO4)c(=O)c3cc2c(=O)n1CC1CCCO1 (configuration not stated) | -9.61%
33 | O=C(COC(=O)CNS(=O)(=O)c1ccccc1)NC12CC3CC(CC(C3)C1)C2 | -4.36%
34 | Cc1cccc(N=Nc2c(C)[nH]n(-c3ccccc3)c2=O)c1 | 4.36%
35 | COc1ccccc1NC(=O)CCSc1nnc(-c2ccc(O)cc2)o1 | 16.2%
36 | Cc1cc2nc3c(=O)n(Cc4ccccc4)c(=O)[nH]c3nc2cc1N | 135% (active)
37 | COc1ccc(C2CC(c3ccc(C)cc3)Nc3nc(N)nn32)cc1 (configuration not stated) | -6.12%
38 | CC(=O)NC(NC(=S)Nc1c(C)n(C)n(-c2ccccc2)c1=O)C(Cl)(Cl)Cl (configuration not stated) | -9.48%
39 | Cc1cccc(NC(=S)NC23CN4CN(CN(C4)C2)C3)c1 | -1.99%
40 | CN1CCN(CCNC(=O)Nc2ccc([N+](=O)[O-])cc2)CC1 | -6.33%
41 | Cc1ccc(-c2cnc(NC(=O)CCC(=O)N(C)Cc3ccccc3)n2C)cc1 | 4.29%
42 | CCOC(=O)/C(C#N)=C/c1ccc(N2CCN(Cc3ccccc3)CC2)cc1 | 128% (active)
43 | [O-][N+]12CCCCC1CCCC2CO (configuration not stated) | -12%
44 | O=C(Nc1cn(-c2ccccc2)nc1-c1ccccc1)c1ccccc1 | -10.3%
45 | O=C(Cc1cccs1)Nc1nnc(C2CC2)s1 | -0.17%
46 | Cc1ccc(-c2nc(SCC(=O)Nc3ccccc3OC(F)F)c3c(C)c(C(=O)O)sc3n2)cc1 | 92.6% (active)

Row | SMILES | inhibition
47 | Cc1cccn2c(=O)c(/C=C3\SC(=S)N(CC(C)C)C3=O)c(NCCCOC(C)C)nc12 | 137% (active)
48 | CN(c1ccccc1)S(=O)(=O)c1cccc(NC(=O)Cc2c(F)cccc2Cl)c1 | 13.1%
49 | O=C(Nc1ccc(N2CCN(C(=O)c3ccccc3)CC2)c(Cl)c1)c1ncn[nH]1 | -5.31%
50 | CCCCN1C(=O)CC(N2CCOCC2)C1=O (configuration not stated) | -40.1%
51 | Clc1cccc(CN2COc3c(cc(Cl)c4cccnc34)C2)c1 | 1.66%
52 | Cn1c(=O)c(=O)n(C)c2cc(S(=O)(=O)NCCN3CCN(c4ccccc4F)CC3)ccc21 | -5.54%
53 | Cc1nc2ccccc2cc1C(=O)N/N=C/c1ccc([N+](=O)[O-])cc1 | -3.69%
54 | Cc1ccc(S(=O)(=O)Nc2nc3ccccc3nc2N2CCc3ccccc3C2)cc1 | 8.67%
55 | COC(=O)CCCC1=CC2=CC(=O)C(C)(OC(=O)c3cccs3)C(=O)C2=CN1CC(C)C (configuration not stated) | 2.99%
56 | CCOC(=O)N1CCN(Cc2nc(Cc3cccc(C(F)(F)F)c3)no2)CC1 | 5.02%
57 | CCOC(=O)Nc1ccccc1N1C(=O)c2ccccc2C1=O | -16.9%
58 | COc1ccc(-n2cnnc2SCC(=O)Nc2cccc([N+](=O)[O-])c2)cc1 | 6.38%
59 | CCCCCCCCc1c(O)nc(-n2[nH]c(C)c(CCO)c2=O)[nH]c1=O | -21.7%
60 | CCOC(=O)CC1C(=O)NCCN1c1nc2c(C)cccn2c(=O)c1/C=C1\SC(=S)N(C(C)CC)C1=O (configuration not stated) | -14.8%
61 | COc1ccc(Cc2nnc(NC(=O)Cc3cccs3)s2)cc1 | 73.9% (active)
62 | CCO[C@@H]1OC(C(=O)N2CCOCC2)=C[C@H](C)[C@H]1CCCO | -7.59%
63 | COc1ccc(C2C=C(c3ccc(Br)cc3)Nc3nc(NS(C)(=O)=O)nn32)cc1 (configuration not stated) | 80.6% (active)
64 | O=C(N/N=C/c1ccco1)c1csc2c1CCCC2 | -15.1%
65 | CCOc1ccc(N2CC(C(=O)N/N=C/c3sccc3C)CC2=O)cc1 (configuration not stated) | -24%
66 | Cc1ccc(-c2nnc(SCC(=O)N/N=C/c3cccs3)n2-c2ccc(C)cc2)cc1 | -4.61%
67 | O=C(Nc1ccc(Cl)cc1)C1c2cccc[n+]2CC(=O)N1Cc1ccc2c(c1)OCO2 (configuration not stated) | -27%
68 | Cc1c(C(=O)N2CCCc3ccccc32)sc2nc(-c3ccccc3)cn12 | -4.31%
69 | COc1cccc(C(=O)Nc2ccc(N3CCCC3)cc2)c1 | -3.03%

Row | SMILES | inhibition
70 | O=C(NCc1ccc2c(c1)OCO2)c1ccc2c(c1)C(=O)N(CC1CCCO1)C2=O (configuration not stated) | -19.8%
71 | COC(=O)c1sc(=S)n(-c2ccccc2)c1N | -22.9%
72 | COc1ccc(-c2nc(CS(=O)CC(=O)N3CCc4ccccc4C3)c(C)o2)cc1 (configuration not stated) | -1.18%
73 | CCNc1nc(N)nc(-c2cc(Cl)ccc2OC)n1 | -10.6%
74 | Cc1c(NC(=S)NCc2ccc(F)cc2)cccc1[N+](=O)[O-] | -0.91%
75 | COC(=O)Cn1nc(-c2ccccc2)c2cc(Cl)ccc21 | -7.25%
76 | CN(C)c1ccc(NC(=S)N(CCc2ccccc2)C2CC(=O)N(c3c(Cl)cccc3Cl)C2=O)cc1 (configuration not stated) | -7.96%
77 | CC1CN(S(=O)(=O)c2ccc(C(=O)Nc3sccc3C(N)=O)cc2)CC(C)O1 (configuration not stated) | 6.08%
78 | COc1ncnc2c1N=C1CC(C)(C)CC(N)=C1S2 | 81.4% (active)
79 | CC(=O)Nc1ccc(S(=O)(=O)N2CCN(C(=O)c3ccccc3F)CC2)cc1 | -7.73%
80 | CCN(CC(=O)Nc1ccc(S(=O)(=O)N2CCCC2)cc1)CC(=O)Nc1cccc(OC)c1 | -7.32%
81 | C[C@@H](NC(=O)OC(C)(C)C)c1nnc(S(=O)(=O)Cc2ccccc2)o1 | 0.97%
82 | Cc1cc(SCC(=O)NCCN2C(=O)CSC2=O)nc2ccccc12 | -6.4%
83 | Cc1ccc(C(=O)NNc2ncnc3ccccc23)cc1 | -1.4%
84 | CCOc1ccc(/C=C(/NC(=O)c2ccccc2)C(=O)NCCC(=O)O)cc1 | 8.99%
85 | N#C/C(=C\C1=C(N2CCOCC2)C(=C\c2ccccc2)/CC1)C(=O)Nc1ccccc1F | 154% (active)
86 | O=C(CCCCCN1C(=O)c2cccc3cccc(c23)C1=O)NCc1ccco1 | -16.7%
87 | CCN(CC)c1ccc2oc(=O)c(C)nc2c1 | 51.1% (active)
88 | CNc1nc2c(C)cccn2c(=O)c1C=Nc1ccc(OC)cc1 | -10.2%
89 | Oc1c(Cl)cc(Cl)c(Cl)c1Cc1c(O)c(Cl)cc(Cl)c1Cl | 59.7% (active)
90 | Cc1sc2nc(CC(N)=O)[nH]c(=O)c2c1-c1ccccc1 | -7.12%
91 | NC1=NC(=O)C2(COC(c3ccccc3Cl)OC2)S1 (configuration not stated) | -11.7%
92 | O=C(NC1CC1)C1=C[C@H](c2c[nH]c3ccccc23)C[C@H](OCc2ccc(CO)cc2)O1 | -3.29%
